Source: PubChem BioAssay AID588849 (Broad Institute, 2011)
Measured potencies and affinities stand elsewhere. Activity calls are given as the source filed them. No rule for the calls is given here.

Molecular target: CAAX prenyl protease 2 (Homo sapiens) (UniProt Q9Y256)
Assay: human Rce1 protease inhibitors, dose response, biochemical, yeast membranes, quenched-peptide fluorescence, cherry-pick (AID 588849)
Details: yeast membrane fractions expressing human Rce1, quenched-peptide fluorescence, 4 h; series mostly up to 10 µM; activity change, negative = inhibition: at the top concentration

CAAX prenyl protease 2 (Homo sapiens), sequence (Q9Y256 whole entry, looked up): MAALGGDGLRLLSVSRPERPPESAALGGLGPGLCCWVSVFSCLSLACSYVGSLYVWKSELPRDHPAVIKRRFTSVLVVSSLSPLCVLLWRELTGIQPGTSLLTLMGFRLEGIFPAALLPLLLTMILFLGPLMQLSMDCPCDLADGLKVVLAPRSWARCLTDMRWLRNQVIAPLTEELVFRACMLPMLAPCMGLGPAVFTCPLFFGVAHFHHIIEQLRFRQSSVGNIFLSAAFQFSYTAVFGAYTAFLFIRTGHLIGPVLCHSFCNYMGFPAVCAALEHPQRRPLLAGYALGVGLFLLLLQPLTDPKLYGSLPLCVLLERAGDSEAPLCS

Activity change, negative = inhibition, inactive:
COc1ccc(-c2cn3ccccc3n2)cc1[N+](=O)[O-] -0.851%, COCc1c(Br)c(C)[nH]c(=O)c1C#N -4.46%, COc1cc(-c2nc3ccccn3c2/N=C/c2cc(OC)c(OC)c(OC)c2)ccc1O -9.61% [at 3.5 µM], O=C(O)CCCC[C@@H]1SC[C@@H]2NC(=O)N[C@@H]21 26.2%, Cc1cc2nn(-c3cccc4ccccc34)nc2cc1NC(=O)c1cccs1 95.4%, COC(=O)/C=c1\[nH]c2nnc(C)n2c1=O -12.8%, COc1ccc(C(C(=O)NC2CCCCC2)N(C(=O)c2snc(C(N)=O)c2N)c2ccc(OC)cc2OC)cc1 (stereo not drawn) 4.83%, O=C(O)c1ccc2cccc(Cl)c2c1O -8.94%, CCN(CC)CCCNC(=O)CCc1c(C)n(CC)c2cc(-c3ccccc3OC)nn2c1=O -17.2%, CC(=O)NC(Cc1c[nH]c2ccccc12)C(=O)O (stereo not drawn) -6.1%, COc1ccc(CSc2ccc(-c3nc4ccccn4c3NCc3ccccc3)cc2OC)cc1 -2.55%, CCN(CC)CCN(C(=O)c1cc2ccccc2cc1OC)c1nc2ccc(F)cc2s1 -25.1%, CCOc1ccc(-n2c(SCc3ccc([N+](=O)[O-])cc3)nnc2-c2ccc(OC)cc2)cc1 -8.97%, O=c1c(-c2nnc(SCc3ccc(Cl)c(Cl)c3)o2)cccn1Cc1ccccc1 -95.5%, CCOc1ccc(C2C(C(=O)OC)=CN(C(C)c3ccccc3)C=C2C(=O)OC)cc1 (stereo not drawn) -3.39%, CN1CCN(C(=S)NC(=O)c2ccccc2Cl)CC1 0.21%, O=C(NC1CC1)c1ccc2c(c1)N(Cc1ccccc1)CCS2 25.6%, COc1ccc(C2CC(c3ccc4ccccc4c3)=NN2C(=O)CNC2CCCCC2)cc1 (stereo not drawn) -16.3%, CCCCCCCCCC[N+](C)(C)CC/C=C1/c2ccccc2Sc2ccc(Cl)cc21 -7.78% [at 3.5 µM], Cc1ccc(NS(=O)(=O)c2ccc(NC(=O)N3CCCCC3)cc2)cc1 5.86%, O=S(=O)(c1ccccc1)c1nc(-c2ccco2)oc1N1CCCCC1 -7.08%, COc1ccc(-c2ccc3oc(-c4ccc(OC)cc4)c(-c4ccc(OC)cc4)c3c2)cc1 -14.4%, COc1ccc(C(CNC(=O)COc2cc(C)c(Cl)c(C)c2)N2CCCCC2)cc1 (stereo not drawn) -12.7%, COc1ccc(-n2c(SCc3ccc([N+](=O)[O-])cc3)nnc2-c2ccc(C)cc2)cc1 -12.3%, CCCCN(CC)CCNC(=O)c1cc2c(-c3ccc(Cl)cc3)nn(C)c2s1 0.506%, Cc1ccccc1OC(C)C(=O)N1CCC(Cc2ccccc2)CC1 (stereo not drawn) -8.23%, Cc1nc(N2CCOCC2)c2c(C)c(C(=O)Nc3ccc(C(F)(F)F)cc3)sc2n1 -9.73%, Cc1cc(NC(=O)c2oc3ccccc3c2C)ccc1-n1cnnn1 -14.9% [at 3.5 µM], Cc1ccc(-c2nc(SCC(=O)N(C)C3CCS(=O)(=O)C3)[nH]c2-c2ccc(C)cc2)cc1 (stereo not drawn) -23.7%, COc1ccccc1/C=C/C=N/NC(=O)CN1CCN(S(=O)(=O)c2ccc(C)cc2)CC1 -15.5%, O=C(NCC1CC1)c1ccc(Nc2nc3ccc(Br)cc3[nH]2)cc1 -1.65%, CCn1cc(/C=C(\NC(=O)c2ccccc2F)C(=O)N2CCCC2)c2ccccc21 -16.6%, CC(=O)c1c(O)cc(O)c(C(C)=O)c1O -7.79%, FC(F)(F)c1cc(Oc2ccccc2)ncc1-c1nnc(-c2ccccc2Cl)o1 3.97%, CCN(C(=O)COC(=O)c1cc(-c2cccs2)nc2ccccc12)C1CCS(=O)(=O)C1 (stereo not drawn) -10.1%, CCCC(=O)N1CCN(c2ccc(NC(=O)c3cc4ccccc4o3)cc2Cl)CC1 -12%, COc1ccc(CN2CCN(C(c3ccc(F)cc3)c3ccc(F)cc3)CC2)c(OC)c1OC -15.4%, CSc1ccc(C(=O)C2CCCN(C(=O)c3cccnc3SC)C2)cc1 (stereo not drawn) -5.94%
